Screening data: PubChem, National Center for Advancing Translational Sciences (NCATS)
YjeE inh = inhibitors of E. coli YjeE (TsaE); purified YjeE enzyme, qHTS inhibition assay; Potency, µM; P0AF67; 71,000 tested, 0.05% active; AID 605
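Fluorescence polarization of a BODIPY Texas Red–ADP probe (2 uM) bound to purified YjeE (10 uM) was read after 15 min room-temperature incubation with compounds. Loss of polarization marks inhibitors; ADP serves as titrated control.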
Tau filament bind = tau filament binding; recombinant tau filaments, thioflavin S fluorescence, 15 h; filaments grown with octadecylsulfate alongside compound; Potency, µM (doses to about 57.1 µM); 71,000 tested, 2% active; AID 596;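 also: actives lower thioflavin S fluorescence by blocking filaments or displacing dye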
Target sequence (P10636 whole entry, looked up): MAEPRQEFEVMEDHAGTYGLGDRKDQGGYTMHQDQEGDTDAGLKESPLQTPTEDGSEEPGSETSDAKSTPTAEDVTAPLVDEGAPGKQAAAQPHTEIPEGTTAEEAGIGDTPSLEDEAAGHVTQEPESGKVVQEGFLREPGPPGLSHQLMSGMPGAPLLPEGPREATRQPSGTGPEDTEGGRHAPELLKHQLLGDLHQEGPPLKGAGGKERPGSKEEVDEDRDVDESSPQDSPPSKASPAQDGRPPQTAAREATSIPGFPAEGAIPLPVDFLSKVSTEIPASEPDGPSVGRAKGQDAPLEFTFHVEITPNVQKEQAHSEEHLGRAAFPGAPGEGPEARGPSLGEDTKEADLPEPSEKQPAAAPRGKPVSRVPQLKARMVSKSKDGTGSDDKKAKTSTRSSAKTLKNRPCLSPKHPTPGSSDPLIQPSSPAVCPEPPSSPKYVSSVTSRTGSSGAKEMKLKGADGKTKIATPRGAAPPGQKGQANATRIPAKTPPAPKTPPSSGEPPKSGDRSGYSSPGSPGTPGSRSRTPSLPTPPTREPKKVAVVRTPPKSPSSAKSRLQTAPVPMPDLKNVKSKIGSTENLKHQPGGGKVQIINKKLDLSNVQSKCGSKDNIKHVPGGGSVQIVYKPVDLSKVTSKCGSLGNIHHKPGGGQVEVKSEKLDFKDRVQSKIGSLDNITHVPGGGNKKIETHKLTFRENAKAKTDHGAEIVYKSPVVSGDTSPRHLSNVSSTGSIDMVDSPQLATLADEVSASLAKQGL
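ThS-based fibril read: tau 1 uM final, inducer ODS 30 uM final, 37 C for 15 h, ex 450/em 510 nm.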
DNA Pol III inh = blocks replication by bacterial DNA polymerase III holoenzyme. reconstituted DNA polymerase III holoenzyme replication, biochemical. Potency, µM (doses to about 57.1 µM). 71,000 tested, 0.25% active. AID 603
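Reconstituted *E. coli* holoenzyme (0.35 nM Pol III, 1 nM beta, 154 nM SSB, 2 nM primase) was preincubated with compound for 15 min at RT. Synthesis on 1.4 nM ssM13Gori ran 35 min, then was stopped with PicoGreen/EDTA and read as dsDNA fluorescence.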
BRCT PPI red = BRCT-phosphoprotein interaction inhibition (red fluorophore); P38398; BRCT-phosphopeptide binding, red fluorescence polarization; Potency, µM (series often up to 76.9 µM), actives largely listed as inhibitors; 75,000 tested, 0.03% active; AID 892
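Fluorescence polarization: 100 nM His-tagged BRCA1 BRCT with 100 nM TAMRA-labelled phospho-BACH1 decapeptide, phosphate buffer pH 7.3 with 150 mM NaCl, DTT, 0.01% Tween 20; 12 min RT. Binding inhibition seen as FP decrease.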
Hsp90 Hop PPI = changes Hsp90-Hop TPR2A binding signal, up or down; AlphaScreen TPR2A-His6 binding biotin-Hsp90 C-terminal peptide; Potency, µM (top dose mostly 57 µM); 71,000 tested, 0.44% active; AID 595; active = well fitted curve in either direction with a large enough effect; inconclusive = small, poorly fitted or top-dose-only effect, or another doubt
BRCT inh green = BRCA1 BRCT-phosphoprotein interaction inhibition; P38398; BRCA1 BRCT-phosphopeptide binding, green fluorescence polarization; Potency, µM (series often up to 76.9 µM), hits mostly inhibitors; 75,000 tested, 0.05% active; AID 875
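Fluorescence polarization: His-tagged BRCT (~35 kDa BRCA1 C-terminus, 250 nM) bound to 100 nM fluorescein-labeled phosphorylated 10-aa BACH1 peptide, pH 7.3 phosphate buffer with DTT and Tween 20. Compounds incubated 12 min at room temperature; inhibition read as lowered polarization.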
A number is an active result; – = inactive; ? = inconclusive; · = not tested or not shown; [ ] = another dose, or the depositor's remark. A selection: hits, their analogues and other compounds. The true share with any hit is near 2.4%. Unless noted, calls follow the shape of the dose curve; as a rule, active = well fitted curve in the direction sought with a large enough effect; inconclusive = small, poorly fitted or top-dose-only effect, or another doubt; inactive = no such curve, though single readings can be large; an effect the other way counts as inactive or inconclusive.

SMILES | YjeE inh | Tau filament bind | DNA Pol III inh | BRCT PPI red | Hsp90 Hop PPI | BRCT inh green
CN(C)c1nc(N2CCCCC2)nc(N2CCCCC2)n1 | – | – | – | – | –[2.3 µM] | –
Cc1n[nH]c(C)c1N1C(=O)c2cccc3cc(Br)cc(c23)C1=O | – | 16µM | – | – | – | –
CC(C)(C)C(=O)/C=C(N)/C=C/c1ccccc1 | – | 25.1µM | – | – | – | –
Cc1cccc(N2CCN(C(=O)C3CCN(S(=O)(=O)c4cccc5cccnc45)CC3)CC2C)c1 (configuration not stated) | – | – | – | – | – | –
CCOC(=O)c1cc(-c2ccco2)nc2c1c(C)nn2-c1ccccc1 | – | 10µM | – | – | – | –
CC1(C)CCC(=O)N[C@H]1CC(=O)C[C@H]1NC(=O)CCC1(C)C | – | –[11.4 µM] | –[11.4 µM] | –[15.4 µM] | –[11 µM] | –[15.4 µM]
C=Cc1ccccc1C=C | – | – | – | – | – | –
CCc1c(C)sc(NC(=O)c2cccs2)c1C(=O)OC(C)C | – | – | – | – | 25.1µM | –
O=C(c1c[nH]c2ccccc12)C(O)C(c1ccccc1)N1CCOCC1 (configuration not stated) | – | – | – | – | – | –
CN1CCc2c(sc3c2c(=O)n(-c2ccccc2)c2nnc(SCc4ccc(Cl)cc4)n32)C1 | – | 3.2µM | – | – | – | –
O=C(O)[C@@H]1CS[C@@]2(CCCN(Cc3ccccc3)C2)N1 | – | –[11.4 µM] | –[11.4 µM] | –[15.4 µM] | –[11 µM] | –[15.4 µM]
COCCn1c(=O)c(-c2cc(F)cc(F)c2)nc2cnc(Oc3cccc(Cl)c3)nc21 | – | 12.6µM | – | – | – | –
O=c1c(-c2ccc(Cl)cc2)nc2cnc(N3CCNCC3)nc2n1CCc1ccccc1 | – | – | – | – | – | –
O=C(O)c1cc(S(=O)(=O)Nc2cccc(F)c2)ccc1Cl | · | · | · | – | · | –
CCOc1ccc(C2c3c(oc4cc(C)c(C)cc4c3=O)C(=O)N2CCCN(C)C)cc1OC (configuration not stated) | – | 25.1µM | – | – | – | –
CCOc1ccc(N2C(=O)CC(N3CCN(c4ccccc4F)CC3)C2=O)cc1 (configuration not stated) | – | – | – | – | – | –
OCCN(CCO)c1nc(N2CCCCC2)c2nc(N(CCO)CCO)nc(N3CCCCC3)c2n1 | – | – | – | – | – | 39.8µM
CN(C)CCCN1c2ccccc2Sc2ccccc21 | – | 10µM | – | – | – | –[3.08 µM]
CC1N(C)c2cc(NC(=O)c3ccco3)ccc2C1(C)C (configuration not stated) | ? | 20µM | – | – | – | –
c1ccc2c(c1)nnn1c3ccccc3nc21 | – | 7.94µM | – | – | – | –
O[C@@H]1CC[C@H]2Cc3ccccc3N=C21 | – | ? | – | · | – | ·
Cc1nc2ccccc2c2nc3ccccc3n12 | – | – | – | – | – | –
O=C(c1cc2nc(-c3ccco3)cc(C(F)(F)F)n2n1)N1CCCCCC1 | – | 13µM | – | – | – | –
O=c1c2c3nc4ccccc4nc3n(-c3cccc(F)c3)c2ncn1Cc1ccc2c(c1)OCO2 | – | 3.2µM | – | – | – | –
CCN1CCCC1CNC(=O)c1ccc(Cc2nc3ccccc3[nH]2)cc1 (configuration not stated) | · | · | · | – | · | –
SMILES | YjeE inh | Tau filament bind | DNA Pol III inh | BRCT PPI red | Hsp90 Hop PPI | BRCT inh green
O=c1c2ccccc2oc2cc(O)c([C@@H]3COC[C@@H](CO)[C@@H](O)[C@@H](O)[C@H]3O)c(O)c12 | – | ? | – | · | – | ·
Nc1ncnc2nc[nH]c12.Nc1ncnc2nc[nH]c12.[Cl][Pt]([Cl])([Cl])[Cl] | – | –[11.4 µM] | 2.5µM | · | –[11 µM] | ·
CCC(C)n1cnc2c(c1=O)c1nc3ccccc3nc1n2Cc1ccc2c(c1)OCO2 (configuration not stated) | – | 3.2µM | – | – | – | –
CCC(=O)c1ccc2c(c1)N(CCCN(C)C)c1ccccc1S2 | – | ? | – | – | – | –
Nc1ccn([C@@H]2O[C@@H](CO)[C@@H](O)[C@H]2O)c(=O)n1 | – | · | – | – | – | –
COc1ccc2c(=O)c3c(=O)n(Cc4ccco4)c(-c4ccc(C)cc4)nc3oc2c1 | – | 10µM | – | – | – | –
COc1cc(/C=C/c2ccccc2)oc(=O)c1 | – | – | – | – | ? | –
C[C@H]1[C@H](C)OC(=O)C[C@H](O)C[C@H](O)C[C@H](O)CC[C@H](O)[C@H](O)CC(=O)C[C@H](O)[C@H](C(=O)O)[C@H](O)C[C@H](O[C@@H]2O[C@@H](C)[C@H](O)[C@@H](N)[C@@H]2O)C=CC=CC=CC=CCCC=CC=C[C@@](C)(O)[C@H]1O | – | –[11.4 µM] | –[11.4 µM] | –[15.4 µM] | –[11 µM] | –[15.4 µM]
O=C(CSc1nnc(C2COc3ccccc3O2)o1)Nc1nccs1 (configuration not stated) | – | – | – | – | 12.6µM | –
O=C(Nc1ccc(Nc2ccccc2)cc1)C1CC1 | – | 10µM | – | – | ? | –
